Screening results deposited in PubChem by The Scripps Research Institute Molecular Screening Center.
An excerpt weighted towards active compounds, which were near 2.4% of everything screened.
CHRM1 agonist: agonists of human M1 muscarinic receptor. P11229. hit rate 0.33% among 360,000. CHO-K1 hM1, Fluo-8 calcium fluorescence, agonist mode; 0% DMSO, 100% acetylcholine EC100. activation, % at 3 µM;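 active = activation above the run's mean compound activation plus 3 SD, cut at about 16% in these data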;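 note: peak over basal fluorescence ratio within a 140 s kinetic read after compound addition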
Target sequence (P11229 whole entry, looked up): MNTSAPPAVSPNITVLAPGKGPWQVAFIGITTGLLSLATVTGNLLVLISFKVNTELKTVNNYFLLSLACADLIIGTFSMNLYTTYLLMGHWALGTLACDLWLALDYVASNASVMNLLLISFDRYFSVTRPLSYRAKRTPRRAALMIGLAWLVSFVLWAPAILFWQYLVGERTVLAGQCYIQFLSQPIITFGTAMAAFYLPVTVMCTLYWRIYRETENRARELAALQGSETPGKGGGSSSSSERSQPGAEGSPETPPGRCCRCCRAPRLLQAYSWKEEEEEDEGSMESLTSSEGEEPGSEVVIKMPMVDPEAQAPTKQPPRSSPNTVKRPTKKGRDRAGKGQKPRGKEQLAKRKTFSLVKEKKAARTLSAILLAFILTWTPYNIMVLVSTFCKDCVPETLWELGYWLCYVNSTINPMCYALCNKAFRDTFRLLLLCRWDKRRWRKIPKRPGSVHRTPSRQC
M1 PAM: human CHRM1 positive allosteric modulation | P11229 | CHO-K1 hM1, Fluo-8 calcium fluorescence, ACh EC20; 0% = ACh EC20, 100% = maximal ACh | activation, % at 3 µM | hit rate 0.088% among 360,000 | AID 588819; in the data active = activation above about 19%, passing the limit was not always enough
CHO-K1 Ca PAM: nonselective activator or artifact in parental CHO-K1 calcium assay; activation, % at 3 µM; AID 602247; hit rate 0.02% among 360,000; ATP EC20, Fluo-8 calcium fluorescence; 0% at ATP EC20, 100% at ATP max;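 active = activation above the run cutoff, the mean activation of all test compounds plus 3 SD, cut at about 40% in these data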;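 note: peak over basal fluorescence ratio in a 140 s read after ATP addition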
CHO-K1 Ca antag: counter-screen for M1 antagonists: effect in parental CHO-K1 cells; ATP-induced calcium, Fluo-8 fluorescence; inhibition, % at 3 µM; hit rate 0.6% among 360,000; AID 602250;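 active = inhibition above a per-plate cutoff, the plate's mean sample inhibition plus 3 SD, cut at about 24% in these data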;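 note: 0% = DMSO plus EC80 ATP and 100% = DMSO alone without ATP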
CHO-K1 Ca ag: M1 agonist counterscreen hit in parental CHO-K1 cells. Fluo-8 calcium fluorescence; scaled to maximal ATP response, vehicle zero. activation, % at 3 µM. hit rate 0.48% among 360,000. AID 602248; in the data active = activation above about 15%;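 note: untransfected CHO-K1 host cells lacking M1 receptor as counterscreen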
M1 antag: human CHRM1 antagonism; hit rate 1.3% among 360,000; CHO-K1 hM1, Fluo-8 calcium fluorescence, ACh EC80 antagonist; AID 588852; inhibition, % at 3 µM;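 active = percent inhibition above its own plate's cutoff, namely the mean of that plate's compound wells plus 3 SD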;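 note: peak over basal fluorescence ratio during 140 s after agonist addition; 0% = ACh EC80 plus DMSO and 100% = DMSO alone without agonist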
Active calls of the source: *.

SMILES	CHRM1 agonist	M1 PAM	CHO-K1 Ca PAM	CHO-K1 Ca antag	CHO-K1 Ca ag	M1 antag
CC(C)[C@H](NS(=O)(=O)c1ccccc1)C(=O)OCc1cc([N+](=O)[O-])cc2c1OCOC2	-4	6	15	-19	1	-13
CCc1cc(Cn2nc(-c3ccccc3)cc2C(=O)NCc2cccc(Br)c2)on1	-5	-7	-1	-3	2	5
O=C(C[n+]1cc(-c2ccc(Cl)cc2)n2c1CCC2)N1c2ccccc2Sc2ccccc21	-8	-26	-3	4	0	97*
Cn1c(N/N=C/c2cc3ccccc3nc2Cl)nc2ccccc21	-10	11	20	-11	1	-12
CCC1c2ccc(C)n2CCN1C(=O)Nc1ccc(F)cc1 (stereo not drawn)	-3	-3	-7	26*	7	6
CCCn1nc(C(=O)N2CCN(S(=O)(=O)c3ccc(C)c(C)c3)CC2)c2ccccc2c1=O	-7	-5	16	-22	1	8
C#CCOCCOCCOCCNc1nc(N2CCN(C(=O)[C@H](CCCN=C(N)N)n3cc(C(N)[C@H](C)CC)nn3)CC2)nc(N2CCN(C(=O)[C@H](CC(N)=O)n3cc(C(N)[C@@H](C)CC)nn3)CC2)n1 (stereo partly drawn)	-6	8	13	-24	1	-12
CCOC(=O)N1CCN(C(=O)c2ccc3c(c2)NC(=O)/C(=C\c2ccc(OC)c(OC)c2)S3)CC1	-14	-41	11	-21	4	52*
O=C1OC(C(Cl)(Cl)Cl)Nc2ccccc21 (stereo not drawn)	-3	-3	0	1	0	7
CC(C)c1ccc(N=C2N=C(N)c3ccccc32)cc1	-4	10	-9	-8	1	-5
N#CC(CC(=O)OCc1ccccc1)NC(=O)OCc1ccccc1 (stereo not drawn)	-8	-1	-2	0	1	-4
O/N=C/c1cccc[n+]1CCCCCC[n+]1ccccc1/C=N/O	-9	-22	4	3	1	45*
CCN1CCN(CCc2nc3cc(NC(=O)COc4ccc(Cl)cc4)ccc3n2C)CC1	-7	5	16	-15	2	-10
C=CCN1C=CC(=CC=C(C#N)C#N)C=C1	9	-8	-30	27*	12	25
CCOC(=O)c1ccc(N=C2SC(C(=O)NCCc3ccccc3)CC(=O)N2C)cc1 (stereo not drawn)	-5	-1	-12	-9	1	8
Cc1ccc(NC(=S)NCc2ccc(S(N)(=O)=O)cc2)cc1Cl	-2	11	2	-15	3	-3
Cc1ccccc1C(OCCN(C(C)C)C(C)C)c1ccccc1 (stereo not drawn)	-14	-27	8	1	0	101*
O=S(=O)(c1ccc(F)c(Cl)c1)N1CCN(C/C=C/c2ccccc2)CC1	-5	6	19	0	1	-12
COc1ccc(CCC(=O)OCC(=O)Nc2sccc2C(N)=O)cc1	2	-19	-21	34*	16*	39*
COc1ccc(NC(=O)COc2coc(CN3CCc4ccccc4C3)cc2=O)cc1	-6	3	-1	-5	0	-8
S=c1[nH]nc(CN2CCCC2)n1Cc1ccccc1	-7	-23	-13	34*	-1	44*
CCCS(=O)(=O)NC(=O)C1(C)CCN(C(=O)c2cc(C)oc2C)C1 (stereo not drawn)	5	24	-11	-3	0	-13
NNC(=O)c1[nH]c2ccc([N+](=O)[O-])cc2c1-c1ccccc1	-7	4	11	-9	2	-11
CCOC(=O)C1=C(C)NC(=O)NC1c1ccc(N(CC)CC)cc1 (stereo not drawn)	-12	-24	0	-2	0	30*
CC(Nc1nc(-c2cccnc2)nc2ccccc12)c1ccc(F)cc1 (stereo not drawn)	-10	-17	-2	-7	2	21*
SMILES	CHRM1 agonist	M1 PAM	CHO-K1 Ca PAM	CHO-K1 Ca antag	CHO-K1 Ca ag	M1 antag
C/C(N)=C(/C#N)C(=O)COC(=O)Cc1coc2ccc3ccccc3c12	-3	3	2	3	19*	8
Cc1scc2c1N(C(=O)CN1CCN(C)CC1)c1ccccc1NC2=O	-6	-26	15	-6	0	98*
O=C(CN1CCOCC1)Nc1ccccc1F	-3	30*	4	-4	0	-10
O=C(NNC(=O)C1CC(c2cccs2)=NO1)Nc1ccc(Cl)cc1 (stereo not drawn)	-2	6	12	-3	1	-9
Cc1cc(Cl)c(S(=O)(=O)N2CCN(c3ccccn3)CC2)cc1OCC(=O)NC1CCCCC1	-1	-13	-11	1	11	26*
CCOC1=C2CN(S(=O)(=O)c3ccc(C)cc3)[C@@H](c3ccccc3)C[C@H]2[C@H]2C(=O)N(c3ccccc3)C(=O)[C@H]2C1	-4	-1	5	28*	3	11
